For 40 compounds, inhibition results are on record in ChEMBL document CHEMBL3433997, “St. Jude Leishmania screening dataset” (2016).

The assay addresses Hexose transporter 1 (Plasmodium falciparum) (UniProt O97467). The assay can be described thus: ST_JUDE_LEISH: Cytotoxicity at 2uM final concentration against transgenic Leishmania Mexicana promastigotes LmPfHT that are glucose transport deficient and complemented with the Plasmodium falciparum hexose transporter. Activity is measured by DNA content using SYBR green in vitro. The class given is functional.
Turning to `O=C(/C=C/c1ccc(Cl)c(Cl)c1)N1CCC(CN2CCC(c3c[nH]c4ncccc34)CC2)CC1`, the inhibition (usually the drop in the measured response relative to a control, in per cent) came out at 3.52%.

Consider `CCOc1cc(C(=O)N[C@@H](Cc2ccccc2)[C@H](O)CNCc2cc(OC)cc(OC)c2)cc(N2CCCCS2(=O)=O)c1`, for which the inhibition is -0.68%.

With `CC(C)(C)c1ccc(C(=O)N2CCC3(CC2)C(=O)N(CC(=O)NCC2CCCO2)CN3c2ccccc2)cc1` (stereo not given), the inhibition stood at 4.61%.

For `Cc1cccc2nc(-c3ccc(-c4cccc(NC(=O)CCc5c[nH]cn5)c4)s3)[nH]c12`, the inhibition amounted to 2.05%.

For the compound `C[C@H](NC(=O)c1c(CN2CCC(N3CCCCC3)CC2)c(-c2ccccc2)nc2cc(O)ccc12)C1CCCCC1`, the inhibition stood at 4.06%.

On to `CN1CCC(C(=O)Nc2cccc(-c3cccc(-c4nc5cc(F)ccc5[nH]4)c3)c2)CC1`, for which the inhibition is 5.02%.

Consider `CC(C)CCNc1nc(NCCc2ccccc2)c2cc(O)ccc2n1`, for which the inhibition is 3.99%.

On to `c1ccc(Oc2ccc(Nc3ccnc4cc(-c5ccc(CNCCN6CCOCC6)o5)ccc34)cc2)cc1`, for which the inhibition is 2.86%.

For `O=C(Nc1ccc(C(F)(F)F)cc1)c1ccc(S(=O)(=O)NC2CCCN(CC3CCCCC3)C2)cc1` (stereo not given), the inhibition turned out to be 4.53%.

On to `CCC(CC)(Cc1ccccc1)NC(=O)[C@H](CC(C)C)Nc1ccc(C#N)c2ccccc12`, for which the inhibition came out at 10.4%.

For `c1ccc(CCNCc2ccc(-c3ccc(CNC4CCN(Cc5ccccc5)CC4)cc3)nc2)cc1`, the inhibition is 11.9%.

Regarding `CC1(C)N=C(N)N=C(N)N1OCCc1ccc2ccccc2c1`, the inhibition came out at 1.47%.

Regarding `O=C(Nc1cccc(-c2cccc(CN3CCCC3)c2)c1)c1ccc(Cl)cc1`, the inhibition is 1.32%.

`Cc1cc2nc(-c3ccc(OCC(=O)NCc4ccc(C(C)(C)C)cc4)cc3)[nH]c2cc1C`: the inhibition worked out at 7.11%.

On to `CCOc1ccc(/C=C/C(=O)Nc2cccc3c2CCN(C)C3)cc1`, for which the inhibition was 7.2%.

Consider `c1cc(CN2CCN(CCN3CCOCC3)CC2)cc(-c2ccc(-c3nc4ccccc4[nH]3)cc2)c1`, for which the inhibition was 6.81%.

Take `Cc1nn(-c2ccccc2)nc1C(=O)N(Cc1ccc(-c2ccc(CNCCc3ccc(S(C)(=O)=O)cc3)cn2)cc1)C(C)CN(C)C` (stereo not given): the inhibition turned out to be 3.63%.

With `O=C(NC1CCN(CC2(c3ccc(Cl)cc3)CCCCC2)CC1)c1cc[nH]n1`, the inhibition worked out at 2.9%.

`CC1CCc2c(C(=O)Nc3c(F)cc(F)cc3Br)csc2C1` (stereo not given): the inhibition was found to be 0.02%.

As for `CCN(CC)CCN(Cc1ccc(-c2ccc(C(F)(F)F)cc2)cc1)C(=O)Cn1c(CCc2ccccc2F)nc(=O)c2ccccc21`, the inhibition was 3.39%.

On to `CCN(CC)CCN(Cc1ccc(-c2ccc(C(F)(F)F)cc2)cc1)C(=O)c1c[nH]c2ccc(Br)cc12`, for which the inhibition was found to be 1.01%.

Consider `CCn1c(-c2nonc2N)nc2c(-c3cccc(NC(=O)Nc4cccc(C(F)(F)F)c4)c3)ncc(OCCCN)c21`, for which the inhibition stood at 1.37%.

Consider `COc1ccc(-n2nc(C(=O)NCCC3=CCCCC3)c3ccccc3c2=O)cc1`, for which the inhibition was -0.88%.

For the compound `O=C(Nc1ccc(Oc2ccccc2)cc1)N(CCN1CCCC1)Cc1ccc(-c2ccc(CN3CCNCC3)cc2)cc1`, the inhibition is 1.54%.

Take `CCCC(C(=O)OCCN(CC)CC)(c1ccc(Cl)cc1)c1ccc(Cl)cc1`: the inhibition stood at 5.49%.

Take `O=C(CCc1nc2c(cnn2-c2ccccc2)c(=O)[nH]1)NC1CCSc2ccccc21` (stereo not given): the inhibition was found to be 1.79%.

Regarding `Cc1cc(NS(=O)(=O)c2cccc(C(C)N3CCC(N4CCCC4)CC3)c2)ccc1C(C)C` (stereo not given), the inhibition came out at 5.82%.

As to `CC(C)CCNC(=O)C1Cc2c([nH]c3ccc(Br)cc23)C2(CCN(CCc3ccccc3)CC2)N1` (stereo not given), the inhibition stood at 0.42%.

Consider `Fc1ccc2[nH]c3c(NCCCN4CCOCC4)ncnc3c2c1`, for which the inhibition is 0.7%.

Regarding `CCS(=O)(=O)c1ccc(-c2cnc3[nH]cc(-c4ccc(N)cc4)c3c2)cc1`, the inhibition stood at 21.7%.

On to `O=C(C=Cc1ccc(Cl)c(Cl)c1)NCCCCCN1CCC(CCCNS(=O)(=O)c2ccc(Br)cc2)CC1`, for which the inhibition is -0.68%.

Consider `O=C(Nc1ccc(F)cc1)c1cnc(N2CCN(c3ccncc3)CC2)c(Cl)c1`, for which the inhibition worked out at 10.4%.

For `COc1ccc(CNCc2ccccc2)cc1-c1ccc(S(=O)(=O)NCCN2CCCC2)c(C)c1`, the inhibition was -0.54%.

Turning to `O=C(CCc1c[nH]cn1)Nc1cccc(-c2ccc(-c3nc4ccccc4[nH]3)cc2)c1`, the inhibition was 4.68%.

For `CN(C)CCCN1CCN(C(=O)c2cccc(-c3noc(C(F)(F)F)n3)c2)CC1`, the inhibition came out at 3.52%.

Regarding `COc1cccc(CNC(=O)c2cc(CNCc3ccccc3)ccc2-c2cccc(CNCc3ccc(-c4ccccc4)cc3)c2)c1`, the inhibition was found to be 4.88%.

For `COc1cc(Cc2cnc(N)nc2N)c2c(c1OC)OC(C)C=C2` (stereo not given), the inhibition stood at 2.39%.

`CCN(CC)CCCSc1ccc(-c2ccc(SCCCN(CC)CC)cc2)cc1`: the inhibition amounted to 91.5%.

For the compound `N=C(N)CCN(Cc1ccccc1)c1ccc(Cl)cc1`, the inhibition is -1.28%.

As to `CC(C)(C)OC(=O)NCCc1cccc(-c2c[nH]c3ncc(-c4cccc(NS(C)(=O)=O)c4)cc23)c1`, the inhibition is -2.71%.
